Test [1] in a line: qHTS assay to identify small molecule antagonists of the androgen receptor (AR) signaling pathway using the MDA cell line in the presence of 0.5 nM R1881 - cell viability counter screen (AID 1259242). Also: nearly all actives have a fitted effect of over 45% in size. Summed up: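 Viability of MDA-kb2 cells was multiplexed with the luciferase AR readout; after 16 hr with compounds and R1881 at 0.5 nM final, CellTiter-Fluor fluorescence was recorded.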

Test [2] deals with Estrogen receptor (Homo sapiens) (UniProt P03372). Nature of the test: qHTS assay to identify small molecule antagonists of the estrogen receptor alpha (ER-alpha) signaling pathway using the BG1 cell line in the presence of 0.1 nM 17-beta-estradiol (AID 1259244). Also: nearly all actives have a fitted effect of over 50% in size. Also: potency is read from the fitted curve at half-maximal effect. Summed up: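 Estradiol at 0.1 nM (final) stimulates the endogenous ER-alpha of VM7Luc4E2 cells carrying an ERE-driven luciferase; compounds are co-incubated 22 h at 37C and luciferase output quantified by luminescence.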
Background: Quantitative high-throughput screening tests each substance at several concentrations.

Test [3] can be described thus: qHTS assay to identify small molecule HDAC inhibitors (AID 1259364).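 Also: wild-type HCT-116 cells with endogenous class I/II HDAC activity; top concentration of the series differs between compounds; nearly all actives have a fitted effect of over 45% in size.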 In a few lines: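 Read-out: luminescence of HDAC-Glo I/II reagent, 30 min RT, reflecting class I/II deacetylase activity in whole HCT-116 cells pre-exposed 2 h to DMSO-dissolved compounds.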
Test [4] can be described thus: qHTS assay to identify small molecule HDAC inhibitors - cell viability counter screen (AID 1259365). Also: series mostly up to about 92 µM; nearly all actives have a fitted effect of over 50% in size. In a few lines:
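Cytotoxicity was gauged in wild-type HCT-116 cells after a brief 2hr treatment with DMSO-dissolved compounds at 37C and 5% CO2, using CellTiter-Glo luminescence developed for 30min at room temperature.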

Test [5] can be described thus: qHTS assay to identify small molecule agonists of the sonic hedgehog signaling (Shh) pathway (AID 1259368; calls by dose curve;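 also: NIH/3T3-derived 3T3Gli1-Luc cells carrying a stable Gli1-driven firefly luciferase reporter; series mostly up to about 92 µM; nearly all actives have a fitted effect of over 15% in size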). In a few lines: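 A Gli1 transcriptional response element controlled firefly luciferase in 3T3Gli1-Luc cells. Compounds and a positive control were added 4 hr after plating, and cells were incubated a further 24 hr at 37 C before luminescence detection.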
The nature of test [6]: qHTS assay to identify small molecule antagonists of the sonic hedgehog signaling (Shh) pathway (AID 1259369; calls by dose curve; also: nearly all actives have a fitted effect of over 45% in size; also: potency is read from the fitted curve at half-maximal effect). In a few lines:
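For antagonist detection, the reporter line received test compounds together with conditioned medium, incubated 24hr at 37 C, 5% CO2, then luminescence was recorded following 30min room-temperature luciferase reagent incubation.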

The target in test [7] is Estrogen receptor beta (Homo sapiens) (UniProt Q92731). Nature of the test: qHTS assay to identify small molecule antagonists of the estrogen receptor beta (ER-beta) signaling pathway (AID 1259378; active = well fitted inhibition curve with a large enough effect in the signal ratio in the repeat runs, not every such curve was filed as active; the % refers to the signal ratio; also: potency is read from the fitted curve at half-maximal effect). In a few lines: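 Antagonist mode: compounds added to beta-lactamase reporter HEK293T ER-beta-UAS cells stimulated with E2 (1nM final), 16 hr at 37C. LiveBLAzer B/G FRET substrate, 2 hours room temperature, fluorescence read-out.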

The nature of test [8]: qHTS assay to identify small molecule agonists of the estrogen receptor beta (ER-beta) signaling pathway - cell viability counter screen (AID 1259380). Also: nearly all actives have a fitted effect of over 30% in size. Also: potency is read from the fitted curve at half-maximal effect. In a few lines: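 CellTiter-Glo read, 30 min RT, same wells as bla assay; cells ER-beta-UAS-bla HEK293T; 16 hr compound, 37C; medium 2% charcoal-stripped FBS.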
A short description of test [9]: qHTS assay to identify small molecule antagonists of the estrogen receptor beta (ER-beta) signaling pathway - cell viability counter screen (AID 1259382). Also: nearly all actives have a fitted effect of over 55% in size. Also: potency is read from the fitted curve at half-maximal effect.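 As to activity change, negative = cytotoxicity: HEK293T cells carrying ER-beta-UAS-bla reporter stimulated with estradiol; series mostly up to about 92 µM.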 In a few lines: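 In this multiplexed counter screen, cells were seeded at 2,000 per well in medium with 2% charcoal-stripped FBS and incubated 6 hr before compound and 1nM final E2 were added. Sixteen hours later, ATP-based luminescence reported viability.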

Test [10] has as its target Estrogen receptor (Homo sapiens) (UniProt P03372). Nature of the test: qHTS assay to identify small molecule agonists of the estrogen receptor alpha (ER-alpha) signaling pathway in the presence of an antagonist (AID 1259383; calls by dose curve; also: top concentration of the series differs between compounds; nearly all actives have a fitted effect of over 15% in size). Summed up: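 Stably transfected VM7Luc4E2 reporter cells, kept 5 days in charcoal-stripped serum, received ICI-182,780 at 10.0nM final before compound addition. Following 22hr incubation at 37C and 5% CO2, luciferase signal was read by luminescence.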

The nature of test [11]: qHTS assay to identify small molecule agonists or antagonists of the thyroid stimulating hormone receptor (TSHR) signaling pathway - wild type cell line counter screen (AID 1259384; calls by dose curve). Summed up:
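Counter screen in untransfected Hek293: compounds (15-point titration, triplicate) plus phosphodiesterase inhibitor Ro20-1724 added after 18 h plating; 30 min RT. Intracellular cAMP via competitive d2/cryptate immunoassay, 1 h incubation.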

For test [12], the target named is Thyrotropin receptor (Homo sapiens) (UniProt P16473). Nature of the test: qHTS assay to identify small molecule antagonists of the thyroid stimulating hormone receptor (TSHR) signaling pathway (AID 1259385; calls by dose curve; also: nearly all actives have a fitted effect of over 20% in size; also: potency is read from the fitted curve at half-maximal effect). In a few lines: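 Antagonist mode: compound-treated TSHR-expressing HEK293 cells were stimulated with 1.5 ng/mL TSH (final) in presence of Ro20-1724 for 30 min at RT. HTRF cAMP detection after 1 h; each compound tested at 15 concentrations, triplicate.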

Test [13] is described as follows: qHTS assay to identify small molecule agonists of the estrogen receptor alpha (ER-alpha) signaling pathway in the presence of an antagonist - cell viability counter screen (AID 1259386).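 Also: series mostly up to about 92 µM; cells exposed to compounds for 22 h at 37 °C before the viability read; nearly all actives have a fitted effect of over 30% in size.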 Summed up:
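Viability counter screen using VM7Luc4E2 (full-length ER-alpha, four ERE-luciferase). The cells were treated with compounds alongside ICI-182,780 10.0nM for 22hr, and live-cell protease fluorescence was quantified with CellTiter-Fluor.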

Test [14] addresses Estrogen receptor beta (Homo sapiens) (UniProt Q92731). Briefly: qHTS assay to identify small molecule agonists of the estrogen receptor beta (ER-beta) signaling pathway (AID 1259377; active = well fitted activation curve with a large enough effect in the signal ratio in the repeat runs, not every such curve was filed as active; the % refers to the signal ratio). In a few lines: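 Measured by fluorescence intensity from a B/G FRET beta-lactamase substrate (2 h, room temperature) in ER-beta-UAS-bla HEK293T cells treated with DMSO-dissolved compounds for 16 hr at 37C and 5% CO2.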

Test [15] in a line: qHTS assay to identify small molecule agonists of the androgen receptor (AR) signaling pathway in the presence of an antagonist - cell viability counter screen (AID 1259379).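 Also: MDA-kb2 human breast cancer cells carrying an MMTV luciferase reporter; series mostly up to about 92 µM; nearly all actives have a fitted effect of over 25% in size.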 Summed up:
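Seed MDA-kb2 at 3,000 cells/well; incubate 5 hr, 37C, 0% CO2. Add nilutamide to 3.0uM final, then pin compounds at 15 concentrations. Incubate 16 hr. Add CellTiter-Fluor at 15 hr, read fluorescence after 1 hr.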

A short description of test [16]: qHTS assay to identify small molecule agonists of the sonic hedgehog signaling (Shh) pathway - cell viability counter screen (AID 1259366). Also: nearly all actives have a fitted effect of over 50% in size. Also: potency is read from the fitted curve at half-maximal effect. Summed up:
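Stable Gli1-Luc NIH/3T3 clone, 2,000 cells/well. Compound exposure 24hr at 37C. Read-out: CellTiter-Fluor fluorescence.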

Test [17] can be described thus: qHTS assay to identify small molecule antagonists of the sonic hedgehog signaling (Shh) pathway - cell viability counter screen (AID 1259367). Also: nearly all actives have a fitted effect of over 55% in size. In a few lines: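 Using CellTiter-Fluor, viability of Gli1-Luc reporter 3T3 cells is read by fluorescence in the wells used for the Shh luciferase assay. Treatment lasts 23 hr with conditioned medium, then reagent 1 hr at 37C.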

A number with no mark means an inactive call. Records with an inconclusive call do not appear. Activity calls are given as the source filed them. Unless noted, calls follow the shape of the dose curve; as a rule, active = well fitted curve in the direction sought with a large enough effect in the repeat runs; inconclusive = weak or mixed curves; inactive = no such curve, though single readings can be large; an effect the other way counts as inactive or inconclusive.
% is scaled to controls: 0 for no effect and ±100 for the full control effect.

Chain of Estrogen receptor beta (Homo sapiens) (Q92731 whole entry, looked up): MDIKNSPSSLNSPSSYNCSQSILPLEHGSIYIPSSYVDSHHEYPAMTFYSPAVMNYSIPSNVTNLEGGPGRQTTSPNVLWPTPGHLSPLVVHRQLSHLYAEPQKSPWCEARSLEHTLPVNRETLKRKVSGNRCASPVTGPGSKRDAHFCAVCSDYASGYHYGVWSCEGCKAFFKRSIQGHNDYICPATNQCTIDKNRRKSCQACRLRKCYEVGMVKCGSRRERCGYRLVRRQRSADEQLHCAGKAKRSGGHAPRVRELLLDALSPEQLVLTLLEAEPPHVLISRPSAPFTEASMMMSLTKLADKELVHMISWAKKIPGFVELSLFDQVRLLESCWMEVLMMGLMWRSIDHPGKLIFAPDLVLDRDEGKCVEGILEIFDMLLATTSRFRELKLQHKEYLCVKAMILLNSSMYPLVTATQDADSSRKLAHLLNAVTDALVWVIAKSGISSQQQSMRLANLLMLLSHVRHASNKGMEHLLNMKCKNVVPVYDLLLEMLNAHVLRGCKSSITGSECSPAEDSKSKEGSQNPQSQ
Chain of Estrogen receptor (Homo sapiens) (P03372 whole entry, looked up): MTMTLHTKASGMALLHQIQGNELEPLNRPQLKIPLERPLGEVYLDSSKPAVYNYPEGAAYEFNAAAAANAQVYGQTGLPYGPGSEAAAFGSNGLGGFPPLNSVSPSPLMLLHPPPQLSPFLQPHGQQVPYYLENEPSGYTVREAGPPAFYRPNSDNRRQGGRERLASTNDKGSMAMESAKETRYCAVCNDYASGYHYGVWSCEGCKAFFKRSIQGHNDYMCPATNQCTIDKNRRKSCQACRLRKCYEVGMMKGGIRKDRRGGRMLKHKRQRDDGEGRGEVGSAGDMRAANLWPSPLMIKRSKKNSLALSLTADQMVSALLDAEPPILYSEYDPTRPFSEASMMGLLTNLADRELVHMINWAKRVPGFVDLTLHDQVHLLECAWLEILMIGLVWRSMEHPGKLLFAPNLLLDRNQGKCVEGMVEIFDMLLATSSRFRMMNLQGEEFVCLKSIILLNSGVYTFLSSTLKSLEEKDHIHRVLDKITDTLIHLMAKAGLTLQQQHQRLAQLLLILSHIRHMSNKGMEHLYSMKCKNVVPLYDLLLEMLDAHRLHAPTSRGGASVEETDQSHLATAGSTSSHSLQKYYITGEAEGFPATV
Chain of Thyrotropin receptor (Homo sapiens) (P16473 whole entry, looked up): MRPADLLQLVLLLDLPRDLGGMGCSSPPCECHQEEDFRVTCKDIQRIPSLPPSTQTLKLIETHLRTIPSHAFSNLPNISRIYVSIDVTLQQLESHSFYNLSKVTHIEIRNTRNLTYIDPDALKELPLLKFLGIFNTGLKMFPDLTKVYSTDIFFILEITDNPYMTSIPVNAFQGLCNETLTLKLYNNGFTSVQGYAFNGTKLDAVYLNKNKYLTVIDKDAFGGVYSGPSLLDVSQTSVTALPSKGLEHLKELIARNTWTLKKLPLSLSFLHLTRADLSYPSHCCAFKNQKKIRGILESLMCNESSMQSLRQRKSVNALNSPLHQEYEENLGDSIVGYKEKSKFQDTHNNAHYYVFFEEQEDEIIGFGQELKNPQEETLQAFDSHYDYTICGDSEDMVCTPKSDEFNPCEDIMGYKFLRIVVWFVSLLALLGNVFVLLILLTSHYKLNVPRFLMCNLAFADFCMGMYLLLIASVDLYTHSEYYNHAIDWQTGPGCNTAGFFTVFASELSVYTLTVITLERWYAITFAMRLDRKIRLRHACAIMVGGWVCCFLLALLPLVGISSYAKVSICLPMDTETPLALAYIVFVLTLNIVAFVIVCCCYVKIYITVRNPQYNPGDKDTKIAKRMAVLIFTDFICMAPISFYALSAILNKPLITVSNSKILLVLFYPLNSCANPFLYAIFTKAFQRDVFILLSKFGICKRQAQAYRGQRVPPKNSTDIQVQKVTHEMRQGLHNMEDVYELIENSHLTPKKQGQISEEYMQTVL

Consider `C=C[C@](C)(O)CC[C@@H]1[C@@]2(C)CCCC(C)(C)[C@@H]2CC[C@@]1(C)O`, for which the Potency result in [1], in [3], in test [4], in [5], in [10] and in [12] was “inactive” throughout. Besides, the Potency result in [13] is “inactive”. In addition, the Potency is 61.1 µM (active) in test [2]; 61.1 µM (active) in test [6]; 27.3 µM (active) in test [7]; 48.6 µM (active) in [8]; 61.1 µM (active) in test [9]. In addition, the call in [11] was inactive.
Consider `CCC(=O)OCCc1ccccc1`, for which the Potency result in test [1], in test [2], in [3], in test [4], in test [5] and in [14] was “inactive” each time. Moreover, the Potency result in test [7], in test [15], in [8], in [9], in test [10] and in [12] was “inactive” throughout. Also, the Potency result in test [13] is “inactive”. Also, the outcome in [11] was inactive.
With `O=C=NCc1cccc(CN=C=O)c1`, the results for the viability change, negative = cytotoxic in [1], in test [16] and in [17] were -0.671% [at 19 µM], 4.73% [at 19 µM] and -1.32% [at 19 µM], respectively. The activity change, negative = inhibition is 2.93% [at 19 µM] in test [2], 3.12% [at 19 µM] in test [3], 11.1% [at 19 µM] in [6] and 2.52% [at 19 µM] in test [12]. In addition, the activity change, negative = cytotoxicity is 0.277% [at 19 µM] in test [4], -5.15% [at 19 µM] in test [15], 2.31% [at 19 µM] in test [8] and 13% [at 19 µM] in [9]. Further, in [5], the activity change is -1.18% [at 18.9 µM, stronger effect = higher value]. In addition, the activation in [10] was 0.099% [at 19 µM]. In test [11], the cAMP activity change was -0.613% [at 18.9 µM].
Turning to `CNC(=S)NN`, the Potency result in test [1], in [3], in test [4], in test [5], in test [15] and in test [10] was “inactive” in each case. For the same molecule, the Potency result in test [12] and in [13] was “inactive” in each case. In addition, the Potency in test [2] is 48.6 µM (active); in [16], 30.6 µM (active); in test [6] it was 3.44 µM (active); in test [8] it was 17.2 µM (active). The call in [11] was inactive.
Consider `CC(CN(C)C)CN1c2ccccc2CCc2ccccc21` (stereo not given), for which the Potency entry in [1], in [2], in [3], in test [4], in [16] and in [17] was “inactive” each time. Besides, the Potency result in test [5], in test [10] and in [13] was “inactive” in each case. The Potency in test [6] is 2.37 µM (active); in test [8] it was 26.6 µM (active); in test [9], 23.7 µM (active); in [12] it was 29.8 µM (active). Besides, the result in test [11] was inactive.
Turning to `C1CC(COCC2CO2)CCC1COCC1CO1` (stereo not given), the Potency result in test [1], in [2], in test [3], in [4], in test [16] and in test [17] was “inactive” in each case. In addition, the Potency result in [5], in [6], in test [15], in test [9], in [10] and in [12] was “inactive” each time. Moreover, the Potency entry in test [13] is “inactive”. Also, the result in test [11] was inactive.
Turning to `NCCCCCCNCCCCCCN`, the Potency result in test [1], in test [2], in [3], in [4], in [5] and in [15] was “inactive” each time. For the same molecule, the Potency entry in [8], in [9], in [10] and in test [13] was “inactive” each time.
Consider `CCCCCCCCCCCCCCCC`, for which the Potency entry in test [1], in [2], in test [3], in test [4], in test [16] and in test [17] was “inactive” throughout. In addition, the Potency entry in test [5], in [6], in test [15], in test [8], in test [9] and in test [10] was “inactive” each time. The Potency entry in test [12] is “inactive”. Moreover, the call in test [11] was inactive.
Turning to `CCCCCCCC/C=C\CCCCCCCC(=O)N(C)CC(=O)O`, the Potency result in test [1], in [2], in test [3], in test [4], in test [16] and in test [17] was “inactive” throughout. Also, the Potency entry in [5], in [6], in test [10], in test [12] and in test [13] was “inactive” throughout. For the same molecule, the values for the Potency in [8] and in test [9] were 54.5 µM (active) and 61.1 µM (active), respectively. Further, in test [11], the molecule was called inactive.

The record behind these values is PubChem BioAssay (Tox21).
